Rows were chosen to be rich in hits. Some 7.5% of all compounds tested hit in one or more screens of this group.
FMDV antiviral – blocks foot and mouth disease virus. FMDV antiviral cell-based qHTS. Potency, µM (doses to about 57.9 µM), inactives show at the top dose activity change, negative = inhibition, most hits filed as inhibitors. 1.2% of 410,000 active; calls by dose curve; tested in HEK293T cells; also: read-out not given here; potency is read from the fitted curve at half-maximal effect; nearly all actives have a fitted effect of over 45% in size
FBPA Giardia inh – blocks Giardia fructose-bisphosphate aldolase activity; 0.71% of 290,000 active; Potency, µM (doses to about 59.6 µM), for inactives: at the top dose activity, negative = inhibition, actives largely listed as inhibitors; AID 2451; purified Giardia FBPA; A8B2U2; also: potency is read from the fitted curve at half-maximal effect; nearly all actives have a fitted effect of over 55% in size
Target sequence (A8B2U2 whole entry, looked up): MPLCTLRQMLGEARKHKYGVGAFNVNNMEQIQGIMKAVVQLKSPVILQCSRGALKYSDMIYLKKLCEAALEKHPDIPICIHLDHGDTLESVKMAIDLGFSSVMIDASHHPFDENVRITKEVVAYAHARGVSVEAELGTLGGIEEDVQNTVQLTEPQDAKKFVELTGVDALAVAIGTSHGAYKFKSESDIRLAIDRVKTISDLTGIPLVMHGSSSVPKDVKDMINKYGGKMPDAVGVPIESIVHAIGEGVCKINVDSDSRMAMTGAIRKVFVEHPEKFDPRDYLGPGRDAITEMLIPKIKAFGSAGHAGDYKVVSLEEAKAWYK
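40 nM FBPA preincubated 10 min at RT with compound (up to 57.5 uM final), then substrate plus GAPDH/TPI/NAD/arsenate coupling and diaphorase/resazurin added. Fluorescence read after 20 min at RT, 525/598 nm.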
VACV mCherry inh – inhibitors of vaccinia virus infection (mCherry reporter signal); Vaccinia virus mCherry reporter infection, fluorescence; Potency, µM (top dose mostly 36.5 µM), for inactives: at the top dose activity change, negative = inhibition, usual class: inhibitors; 0.63% of 310,000 active; calls by dose curve; tested in A549 cells; also: potency is read from the fitted curve at half-maximal effect; nearly all actives have a fitted effect of over 35% in size
HCMV antiviral – inhibitors of human cytomegalovirus. activity change, negative = inhibition, % at 57.5 µM. HFF cells, HCMV-luciferase reporter, 72 h; hits give low values. 4.5% of 410,000 active; in the data active = activity change below about -60%; inconclusive = no clear call, values can overlap the other calls; inactive = above about -39%
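Luciferase read-out from HCMV-luciferase-infected HFFs (MOI 1 PFU/cell) 72 h post infection at 37C; compounds added after 16 h cell attachment; activity normalized between buffer-only basal and Salinomycin (10uM) inhibitor controls.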
HCV inhibitor – inhibitors of hepatitis C virus infection. Huh7.5.1 HCVcc-Cre infection, luciferase reporter, 44 h. Potency, µM (highest dose often 41.8 µM), without a hit: at the highest dose activity change, negative = inhibition, actives largely listed as inhibitors. 3.4% of 340,000 active; also: potency is read from the fitted curve at half-maximal effect
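A cell-based infection assay in which seeded cells (1,000 per well) receive test compound after 4 h, are inoculated with HCVcc-Cre at approximately 0.5 moi, and are incubated 44 h before luminescence detection.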
VACV Venus inh – inhibitors of vaccinia virus (Venus reporter); Vaccinia virus Venus reporter expression, fluorescence; Potency, µM (titrated, usually from 36.5 µM), without a hit: top-dose activity change, negative = inhibition, usual class: inhibitors; 0.46% of 330,000 active; AID 720580; calls by dose curve; tested in A549 cells; also: potency is read from the fitted curve at half-maximal effect; nearly all actives have a fitted effect of over 30% in size
* = called active by the depositor; i = inactive; ? = inconclusive; . = no result given; [ ] = dose if it differs, or a comment. Unless noted, calls follow the shape of the dose curve; as a rule, active = well fitted curve in the direction sought with a large enough effect; inconclusive = small, poorly fitted or top-dose-only effect, or another doubt; inactive = no such curve, though single readings can be large; an effect the other way counts as inactive or inconclusive. % is scaled to controls: 0 for no effect and ±100 for the full control effect.

SMILES | FMDV antiviral | FBPA Giardia inh | VACV mCherry inh | HCMV antiviral | HCV inhibitor | VACV Venus inh
CCN1CCCC1CNC(=O)c1cnn(-c2nccc(-c3cc(OC)ccc3OC)n2)c1C (stereo not drawn) | -3% | . | i | . | . | -13%
CC(=O)NCc1ccc(C(=O)CCl)s1 | 28µM* | -11% | -20% | -16 | ? | -1%
COc1ccc(NC(=O)Cn2nnc(C(=O)NCc3ccccc3Cl)c2N)cc1Cl | 10% | . | i | 13 | . | -10%
COc1ccc(CC(=O)Nc2ccncc2Cl)cc1 | ? | . | . | -92* | 6.3µM* | .
Cc1noc(C)c1NC(=O)N1C[C@H](O)COC[C@H]2O[C@@H](CC(=O)NCC3CCCCC3)CC[C@@H]21 | -11% | . | -11% | -1 | . | -10%
COc1ccc(NC(=O)c2cc3ccc(O)cc3o/c2=N\O)cc1 | ? | 2% | ? | 196 | 22µM* | -29%
COc1cccc(NC(=O)c2ccnc(N3CCC(C(=O)NCc4cc(OC)ccc4OC)CC3)c2)c1 | -10% | . | . | . | ? | .
Cc1cccc(NC(=S)/N=C(\N)Nc2nc(C)c3cc(C)ccc3n2)c1 | 6% | 7% | ? | 13 | ? | -17%
COc1ccc(S(=O)(=O)N=C2C=C(C)C(=O)C(C)=C2)cc1 | 40% | -6% | . | 26 | 6% | .
O=C(Nc1nc(-c2ccco2)cs1)c1ccccc1 | 0% | -13% | . | 32 | -7% | -12%
Cc1nc2ccccc2c(=O)n1/N=C/c1ccc2ccccc2c1O | ? | ? | . | -82* | -26% | .
Cc1ccc(Nc2c(-c3ccncc3)nc3ccc(C)cn23)cc1 | -22% | . | -21% | 11 | . | -18%
CN(C)S(=O)(=O)c1ccc(NC(=O)CCNC(=O)c2ccco2)cc1 | -3% | 11% | 11% | 5 | -4% | 6%
Oc1ccc(/C=N/Nc2ccnc3cc(Cl)ccc23)c(O)c1 | 26% | 0% | . | -26 | 10µM* | .
Cc1oc2ccc(O)c(CN3CCOCC3)c2c1C(=O)Nc1cccc(C(F)(F)F)c1 | 0% | . | -13% | 7 | . | -7%
CC(C)CNC(=O)N1c2ccccc2Sc2ccccc21 | -10% | 7% | -16% | -23 | -2% | -4%
CCC(C)c1ccc(OCc2ccc(C(=O)O)o2)cc1 (stereo not drawn) | 11µM* | 20% | -13% | 127 | 20% | -13%
CCN(CC)S(=O)(=O)c1ccc(NC(=O)c2ccc(Cl)nc2)cc1 | -27% | -2% | -14% | -62* | -22% | -15%
NC(=O)c1ccc(N=Cc2c(O)ccc3ccccc23)cc1 | ? | . | -28% | -13 | 26% | -26%
O=Cc1ccc(-c2ccc([N+](=O)[O-])cc2Cl)o1 | -15% | 0% | -20% | -66* | 1% | 4%
CCCCCCC[n+]1ccc(-c2cc[n+](CCCCCCC)cc2)cc1 | -7% | -9% | ? | -101* | ? | ?
CN1CCN(c2ccc(NC(=O)c3ccc(-c4ccc(Cl)cc4)o3)cc2)CC1 | -24% | 4% | ? | 18 | ? | 11µM*
CCOc1ccc(NC(=O)c2cc3c(s2)-c2ccccc2OC3)cc1 | -27% | . | -12% | -27 | . | -12%
CC(=O)Oc1ccc(OC(C)=O)c(SCCCCCCl)c1 | ? | -3% | -22% | -72* | 11µM* | -2%
CC(C)NC(=O)N(C)C[C@H]1Oc2ccc(NC(=O)Nc3ccc(C(F)(F)F)cc3)cc2C(=O)N([C@H](C)CO)C[C@@H]1C | -20% | . | 7% | -9 | 16% | -18%
SMILES | FMDV antiviral | FBPA Giardia inh | VACV mCherry inh | HCMV antiviral | HCV inhibitor | VACV Venus inh
CN(C)CCNC(=O)c1cccc(-c2cc(NC=O)c3ncc(-c4cccc(C(F)(F)F)c4)n3c2)c1 | -2% | . | ? | -61* | . | ?
COc1ccc2c(=O)cc(-c3ccncc3)oc2c1OC | -13% | . | ? | -38 | 11µM* | ?
CC1(CSc2ccccc2)CC(=O)N1 (stereo not drawn) | -4% | . | i | -79* | . | -18%
Cc1cc(O)c2c(C)c(CC(=O)N3CCN(C(=O)C4COc5ccccc5O4)CC3)c(=O)oc2c1 (stereo not drawn) | -16% | -4% | . | -22 | ? | .
COc1cccc(C(=O)OC(C)CN2CCCC2)c1 (stereo not drawn) | -24% | -6% | -11% | 35 | 0% | -12%
COc1cccc(NC(=O)Cn2c(=O)n(CCCCC(=O)NCc3ccc4c(c3)OCO4)c(=O)c3ccccc32)c1 | -6% | . | -9% | ? | . | ?
Cn1c(=O)oc2cc(S(=O)(=O)N3CCCC(C(=O)N4CCN(c5ccc(F)cc5)CC4)C3)ccc21 (stereo not drawn) | ? | . | -16% | 5 | . | -18%
O=S(=O)(Cc1ccccc1)Nc1ccccc1 | 7% | 5% | . | 1 | 3% | .
Cc1cccc(C(=O)N2CCC(C)(C(=O)NS(=O)(=O)C3CC3)C2)c1C (stereo not drawn) | -10% | . | 40% | -17 | . | -1%
CCc1cccc(CC)c1NC(=O)c1c(C)oc2ccc(O)c(CN3CCN(C)CC3)c12 | -19% | . | -3% | 6 | . | -9%
Cc1cc(NC(=O)CSc2nccn2-c2cccc(C)c2C)no1 | 0% | -1% | -13% | -8 | 11µM* | -16%
O=C(CSc1nc(=O)[nH]c2c1CCCC2)NCc1ccc(Cl)cc1 | -9% | . | -5%[7.34 µM] | -27 | . | -8%[7.34 µM]
CCCC(=O)NC(c1ccc(OC)c(OC)c1)c1cc(Cl)c2cccnc2c1O (stereo not drawn) | -1% | -6% | 13µM* | -99* | -26% | ?
COc1ccccc1CCn1c(=O)c(CCc2ccccc2)nc2cncnc21 | 26% | 2% | . | . | . | .
Cc1cccc(-c2nc3c(c(SCC(=O)N4CCOCC4)n2)Cc2c(CO)cnc(C)c2O3)c1 | -11% | . | i | . | 11µM* | -10%
CC1(C)Cc2nc(Cl)c(C#N)cc2CO1 | -23% | 4% | i | -100* | 6% | -3%
CCCCn1c(N)c(N(CC)C(=O)c2cccs2)c(=O)[nH]c1=O | -2% | . | -3% | -61* | -2% | -4%
COc1cc(C2c3cc4c(cc3C(OC3OC5COC(c6cccs6)OC5C(O)C3O)C3COC(=O)C23)OCO4)cc(OC)c1O (stereo not drawn) | -18% | -14% | ? | -99* | -31% | ?
Cc1ccn2c(NC(C)(C)C)c(-c3cccs3)nc2c1 | ? | -4% | -19% | -37 | ? | -14%
COc1cc(OC)cc(-c2c(C#Cc3ccsc3)c3cc(-c4ccc5c(c4)OCCO5)ccc3n2C)c1 | 1% | . | i | -12 | 23% | -5%
COc1ccccc1-c1noc2c1C(=O)NCC2 | 0% | . | i | -9 | . | -1%
CCN(CC)CCn1c2ccccc2c2nc3ccccc3nc21 | -15% | -8% | . | -102* | ? | .
